Experimental data: PubChem BioAssay (EPA / NIEHS)
Calls of active or inactive are those of the source. The calls were made as follows: active = hit-call score of the fitted dose curve at least 0.9, where 1 is the maximum; inactive = score below 0.9.

Experiments:
[1] = ATG_CRE_CIS: Attagene CIS-FACTORIAL HepG2 Assay for human cAMP Responsive Element (CRE) binding protein 3 (AID 2282926); conditions: HepG2 CRE cis-reporter, Attagene multiplexed mRNA; actives raise or lower the signal
In short: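 Endogenous CRE-binding activity in HepG2 is reported through a cis-regulated transfected reporter. Following a day of exposure, mRNA levels are determined by reverse transcription PCR and fluorescent fragment analysis; fits run in both directions versus DMSO.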

[2] = target: CCAAT/enhancer-binding protein beta (Homo sapiens) (UniProt P17676); experiment: ATG_C_EBP_CIS: Attagene CIS-FACTORIAL HepG2 Assay for human CCAAT/Enhancer Binding Protein (C/EBP) beta (AID 2282927); conditions: HepG2 Attagene cis-factorial transcription factor reporter; actives raise or lower the signal
In short: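 Transiently transfected HepG2 (MRTU library, endogenous TF-driven promoters); 24 h dosing; total RNA → oligo(dT) RT → PCR → 6-FAM primer extension → HpaI digest → CE; fit bidirectionally vs DMSO.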

[3] = ATG_CMV_CIS: Attagene CIS-FACTORIAL HepG2 Assay for human CMV (Internal Marker) (AID 2282928); conditions: HepG2 CMV promoter reporter, transcription factor profiling; actives raise or lower the signal;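 also: endpoint acts as a background internal control marker rather than a target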
In short: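 Endogenous transcription factor activity read in HepG2 via transfected cis-promoter reporter units. After 24 h dosing, reporter mRNA measured by RT-PCR/capillary electrophoresis; gain or loss of signal fit relative to DMSO.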

[4] = ATG_DR4_LXR_CIS: Attagene CIS-FACTORIAL HepG2 Assay for human Liver X Receptor (LXR), DR4 submotif (AID 2282929); conditions: HepG2 Attagene DR4 cis-reporter, mRNA transcription; actives raise or lower the signal
In short: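 HepG2, transient MRTU transfection, cis-element (DR4) promoter; 24 h compound exposure; total RNA → oligo(dT) RT → PCR → 6-FAM primer extension → HpaI cut → CE. Gain/loss vs DMSO, bidirectional fit.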

[5] = target: Aryl hydrocarbon receptor (Homo sapiens) (UniProt P35869); experiment: ATG_Ahr_CIS: Attagene CIS-FACTORIAL HepG2 Assay for human Aryl Hydrocarbon Receptor (Ahr) (AID 2282930); conditions: HepG2 AhR cis-factorial reporter transcription; actives raise or lower the signal
In short: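 Read-out: reporter mRNA quantified by RT-PCR with fluorescent primer extension and capillary electrophoresis. Human HepG2 liver cells carried transfected cis-promoter reporter units and were exposed to chemical for 24 h; gain or loss fitted relative to DMSO.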

[6] = ATG_AP_1_CIS: Attagene CIS-FACTORIAL HepG2 Assay for human Activator Protein 1 (AP-1) (AID 2282931); conditions: HepG2 Attagene cis-factorial AP-1 reporter mRNA; actives raise or lower the signal
In short: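 Transient MRTU transfection of HepG2 → 24 h chemical treatment → RNA isolation, RT-PCR, 6-FAM labelling, HpaI digest → capillary electrophoresis. Fit: bidirectional, DMSO negative control.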

[7] = ATG_AP_2_CIS: Attagene CIS-FACTORIAL HepG2 Assay for human Activator Protein 2 (AP-2) (AID 2282932); conditions: HepG2 AP-2 cis-reporter, Attagene transcription factor profiling; actives raise or lower the signal
In short: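 Multiplexed mRNA reporter assay in HepG2: cis-regulated units report endogenous factor activity after 24 h treatment. Fluorescence from capillary electrophoresis of RT-PCR products gives the signal, with DMSO as baseline.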

[8] = ATG_BRE_CIS: Attagene CIS-FACTORIAL HepG2 Assay for human Bone Morphogenetic Protein (BMP) Response Element (BRE) (AID 2282933); conditions: HepG2 BMP response element reporter, Attagene transcription factor profiling; actives raise or lower the signal
In short: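 HepG2 cells transiently transfected with multiplexed cis-element reporter units were dosed with chemical for 24 h. Reporter mRNA was measured by RT-PCR with fluorescent labelling, HpaI digestion and capillary electrophoresis; bidirectional fitting relative to DMSO.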

[9] = target: Retinoic acid receptor alpha (Homo sapiens) (UniProt P10276); experiment: ATG_DR5_RAR_CIS: Attagene CIS-FACTORIAL HepG2 Assay for human Retinoic Acid Receptor Alpha (RARE), DR5 submotif (AID 2282934); conditions: HepG2 Attagene cis-factorial RARE DR5 reporter, mRNA; actives raise or lower the signal
In short: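 Read-out: DR5-driven reporter transcript measured by RT-PCR, 6-FAM primer extension, HpaI digest and capillary electrophoresis. Human HepG2 liver cells carry transiently transfected cis-element reporter constructs; dosing lasts 24 h. Gain or loss of signal fitted against DMSO baseline.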

[10] = target: Transcription factor E2F1 (Homo sapiens) (UniProt Q01094); experiment: ATG_E2F_CIS: Attagene CIS-FACTORIAL HepG2 Assay for human E2F Transcription Factor 1 (AID 2282935); conditions: HepG2 Attagene cis-reporter, E2F reporter RNA transcripts; actives raise or lower the signal
In short: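 Measures reporter transcript levels via RT-PCR with capillary electrophoresis detection in HepG2 cells harboring cis-regulated reporter units; 24 h post-dose; bidirectional curve fitting with DMSO as baseline.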

[11] = ATG_M_61_CIS: Attagene CIS-FACTORIAL HepG2 Assay for M61 Transcription Factor (Internal Marker) (AID 2282937); conditions: HepG2 Attagene CIS-FACTORIAL M61 internal marker reporter; actives raise or lower the signal
In short: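 Human liver HepG2, transient MRTU transfection (cis promoter elements), 24 h compound. Total RNA → oligo(dT) RT → PCR → FAM label → HpaI → CE. Internal background marker; bidirectional fitting, DMSO = baseline.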

[12] = ATG_EGR_CIS: Attagene CIS-FACTORIAL HepG2 Assay for human Early Growth Response 1 (EGR1) (AID 2282938); conditions: HepG2 Attagene CIS-FACTORIAL EGR reporter mRNA; actives raise or lower the signal
In short: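 Transient transfection of human HepG2 with multiple cis-regulated reporter units, chemical exposure 24 h, total RNA isolated. Reverse transcription, PCR, fluorescent labelling and capillary electrophoresis quantify reporter transcripts; activity fitted bidirectionally against DMSO.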

[13] = ATG_M_19_CIS: Attagene CIS-FACTORIAL HepG2 Assay for M19 Transcription Factor (Internal Marker) (AID 2282939); conditions: HepG2 Attagene CIS-FACTORIAL M19 internal marker reporter; actives raise or lower the signal
In short: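 HepG2 cells transiently transfected with cis-regulated multiple reporter transcription units were dosed for 24 h; reporter mRNA was quantified by RT-PCR, 6-FAM primer-extension labelling, HpaI digestion and capillary electrophoresis, with bidirectional fitting against DMSO baseline.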

[14] = ATG_Ets_CIS: Attagene CIS-FACTORIAL HepG2 Assay for human Erythroblast Transformation Specific (ETS) (AID 2282941); conditions: HepG2 ETS cis-reporter transcription, actives raise or lower the signal
In short: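 Steps: transfect HepG2 with multiple reporter units; treat compound 24 h; isolate RNA, DNase-treat, reverse-transcribe; PCR-amplify, label with 6-FAM, digest with HpaI; separate by capillary electrophoresis. Activity fitted both directions versus DMSO.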

[15] = target: Hepatocyte nuclear factor 3-beta (Homo sapiens) (UniProt Q9Y261); experiment: ATG_FoxA2_CIS: Attagene CIS-FACTORIAL HepG2 Assay for human Forkhead box A2 (FOXA2) (AID 2282942); conditions: HepG2 cis-reporter transcription factor activity, 24 h; actives raise or lower the signal
In short: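 Transient MRTU transfection of HepG2 liver cells; 24 h treatment; total RNA → oligo(dT) RT → PCR → FAM primer extension → HpaI cut → CE. Bidirectional fit vs DMSO.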

[16] = ATG_FoxO_CIS: Attagene CIS-FACTORIAL HepG2 Assay for human Forkhead box O (FoxO) (AID 2282943); conditions: HepG2 Attagene cis-reporter, FoxO element, mRNA; actives raise or lower the signal
In short: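 Read-out: fluorescence of 6-FAM-labelled reporter cDNA fragments resolved by capillary electrophoresis. Transiently transfected HepG2 cells were dosed for 24 h; activity fitted in both directions relative to DMSO controls.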

[17] = ATG_GATA_CIS: Attagene CIS-FACTORIAL HepG2 Assay for human GATA Binding Protein (AID 2282944); conditions: HepG2 GATA cis-element reporter, Attagene multiplex mRNA; actives raise or lower the signal
In short: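 HepG2 cells transiently transfected with multiplexed cis-element reporter units reflecting endogenous transcription factor activity; reporter mRNA measured after 24 h dosing by RT-PCR, 6-FAM labeling, HpaI digestion and capillary electrophoresis. Bidirectional fitting versus DMSO baseline.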

[18] = ATG_GLI_CIS: Attagene CIS-FACTORIAL HepG2 Assay for human Zinc Finger Protein GLI1 (AID 2282945); conditions: HepG2, Attagene cis-factorial reporter mRNA, GLI element; actives raise or lower the signal
In short: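 Transiently transfected HepG2 cells report endogenous transcription factor activity via cis-element-driven reporter units. After 24 h compound exposure, reporter mRNA was measured by RT-PCR with capillary electrophoresis; bidirectional fitting against DMSO baseline.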

[19] = ATG_E_Box_CIS: Attagene CIS-FACTORIAL HepG2 Assay for human Enhancer Box (E-box) (AID 2282936); conditions: HepG2 E-box cis-reporter transcription, actives raise or lower the signal
In short: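 First, HepG2 cells receive multiple cis-regulated reporter constructs by transient transfection. Next, chemicals are applied for 24 h. Finally, reporter mRNA is quantified via RT-PCR and capillary electrophoresis, with DMSO as baseline.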

Measured: AC50

Transcription factor E2F1 (Homo sapiens), sequence (Q01094 whole entry, looked up): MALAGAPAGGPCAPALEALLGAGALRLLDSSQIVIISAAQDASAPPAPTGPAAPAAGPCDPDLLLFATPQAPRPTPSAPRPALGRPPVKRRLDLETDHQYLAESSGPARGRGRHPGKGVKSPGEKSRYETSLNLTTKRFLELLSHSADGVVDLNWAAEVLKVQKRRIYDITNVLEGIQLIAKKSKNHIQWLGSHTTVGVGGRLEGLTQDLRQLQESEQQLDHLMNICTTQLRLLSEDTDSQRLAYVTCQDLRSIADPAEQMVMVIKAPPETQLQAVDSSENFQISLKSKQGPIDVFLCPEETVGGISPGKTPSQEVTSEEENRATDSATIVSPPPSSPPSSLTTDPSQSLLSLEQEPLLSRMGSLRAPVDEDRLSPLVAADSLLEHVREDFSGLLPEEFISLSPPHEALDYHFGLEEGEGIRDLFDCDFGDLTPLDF
Aryl hydrocarbon receptor (Homo sapiens), sequence (P35869 whole entry, looked up): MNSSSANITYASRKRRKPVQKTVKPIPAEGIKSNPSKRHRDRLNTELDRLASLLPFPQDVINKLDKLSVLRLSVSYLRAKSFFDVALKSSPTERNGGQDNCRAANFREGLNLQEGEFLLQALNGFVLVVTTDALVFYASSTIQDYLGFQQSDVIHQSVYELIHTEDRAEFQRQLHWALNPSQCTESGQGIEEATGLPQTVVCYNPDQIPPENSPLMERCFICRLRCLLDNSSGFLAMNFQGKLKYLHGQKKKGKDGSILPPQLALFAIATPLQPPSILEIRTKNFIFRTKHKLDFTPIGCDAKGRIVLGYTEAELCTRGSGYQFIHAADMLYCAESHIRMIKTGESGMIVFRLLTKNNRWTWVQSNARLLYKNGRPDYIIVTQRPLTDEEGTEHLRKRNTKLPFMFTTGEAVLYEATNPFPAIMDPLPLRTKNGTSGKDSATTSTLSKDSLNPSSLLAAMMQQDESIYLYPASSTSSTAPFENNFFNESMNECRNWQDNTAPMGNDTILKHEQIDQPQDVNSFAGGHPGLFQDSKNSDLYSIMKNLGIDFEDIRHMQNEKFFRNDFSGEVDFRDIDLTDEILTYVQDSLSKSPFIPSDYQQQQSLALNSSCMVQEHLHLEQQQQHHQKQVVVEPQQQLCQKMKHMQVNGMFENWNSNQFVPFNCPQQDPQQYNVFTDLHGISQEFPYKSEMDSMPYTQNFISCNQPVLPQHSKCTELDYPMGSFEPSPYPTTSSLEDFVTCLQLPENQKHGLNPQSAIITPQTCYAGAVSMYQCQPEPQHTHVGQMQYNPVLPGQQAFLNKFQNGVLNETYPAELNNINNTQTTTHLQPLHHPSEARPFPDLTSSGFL
Hepatocyte nuclear factor 3-beta (Homo sapiens), sequence (Q9Y261 whole entry, looked up): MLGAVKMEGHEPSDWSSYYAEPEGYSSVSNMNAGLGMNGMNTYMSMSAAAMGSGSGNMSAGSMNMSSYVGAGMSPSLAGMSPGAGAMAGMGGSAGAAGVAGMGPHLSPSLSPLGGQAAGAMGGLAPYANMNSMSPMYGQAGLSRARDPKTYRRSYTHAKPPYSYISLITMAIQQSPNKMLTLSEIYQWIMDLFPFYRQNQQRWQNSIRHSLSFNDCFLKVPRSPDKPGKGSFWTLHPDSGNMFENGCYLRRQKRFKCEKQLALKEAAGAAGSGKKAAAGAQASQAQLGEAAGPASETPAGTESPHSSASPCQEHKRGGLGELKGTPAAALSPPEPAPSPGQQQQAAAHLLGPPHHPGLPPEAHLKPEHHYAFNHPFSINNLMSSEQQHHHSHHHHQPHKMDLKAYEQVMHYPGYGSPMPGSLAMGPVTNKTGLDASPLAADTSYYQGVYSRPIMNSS
CCAAT/enhancer-binding protein beta (Homo sapiens), sequence (P17676 whole entry, looked up): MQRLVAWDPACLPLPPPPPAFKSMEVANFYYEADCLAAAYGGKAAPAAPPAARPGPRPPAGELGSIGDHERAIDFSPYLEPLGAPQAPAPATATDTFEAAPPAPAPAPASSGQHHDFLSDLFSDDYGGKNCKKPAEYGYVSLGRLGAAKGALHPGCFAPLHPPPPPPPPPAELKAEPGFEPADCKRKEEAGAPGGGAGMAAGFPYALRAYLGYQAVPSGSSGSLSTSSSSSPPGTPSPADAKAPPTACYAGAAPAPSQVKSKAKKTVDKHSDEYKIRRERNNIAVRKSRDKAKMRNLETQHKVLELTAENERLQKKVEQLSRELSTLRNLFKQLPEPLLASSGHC
Retinoic acid receptor alpha (Homo sapiens), sequence (P10276 whole entry, looked up): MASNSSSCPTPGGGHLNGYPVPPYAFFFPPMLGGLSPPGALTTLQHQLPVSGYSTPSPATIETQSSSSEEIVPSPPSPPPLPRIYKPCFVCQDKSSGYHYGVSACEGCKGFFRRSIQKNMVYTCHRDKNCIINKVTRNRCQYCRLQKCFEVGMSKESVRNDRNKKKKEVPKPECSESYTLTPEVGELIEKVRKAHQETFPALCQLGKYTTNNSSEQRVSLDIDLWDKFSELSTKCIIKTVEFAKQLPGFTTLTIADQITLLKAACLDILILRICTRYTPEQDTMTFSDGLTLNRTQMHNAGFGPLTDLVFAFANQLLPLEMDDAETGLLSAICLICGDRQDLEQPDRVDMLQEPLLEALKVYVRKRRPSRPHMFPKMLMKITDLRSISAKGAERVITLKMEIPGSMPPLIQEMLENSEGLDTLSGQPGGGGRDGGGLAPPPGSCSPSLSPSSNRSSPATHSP

CCc1ncc(C)[nH]1
not listed: [19]
inactive: all other assays above

Cc1ccc(S(N)(=O)=O)cc1
not listed: [12] | [19]
inactive: all other assays above

CCCCSCCCC
not listed: [19]
inactive: all other assays above

[Cl][Au]([Cl])[Cl]
active: [5] 39.8 µM | [6] 72.6 µM
not listed: [11] | [16]
inactive: all other assays above

CCOC(=O)[C@@H](C)Oc1ccc(Oc2nc3ccc(Cl)cc3o2)cc1
active: [4] 152 µM | [8] 156 µM
not listed: [10]
inactive: all other assays above
